Values joined by “and” are separate entries in the source; they are usually repeats but may differ in a detail not shown here. Equal values may be shown once. Records with an inconclusive call do not appear. A structure can be active in one record and inactive in another. Unmarked numbers belong to inactive results. Active and inactive are the calls of the source. Calls follow the shape of the dose curve; as a rule, active = well fitted inhibition curve with a large enough effect; inconclusive = small, poorly fitted or top-dose-only effect; inactive = flat fitted curve, though single readings scatter.

One assay has as its system CRL-7250. Description: Cytotoxic Profiling of Annotated Libraries Using Quantitative High-Throughput Screening (AID 1296008). Also: potency is read from the fitted curve at half-maximal effect. As to max response: % is scaled to controls: 0 for no effect and ±100 for the full control effect. As to conditions: Five cell lines viability, CellTiter-Glo ATP luminescence, 48-72 h; max response: active compounds read low. Put shortly: (§1)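 Compounds were pin-transferred onto cells and incubated 48 or 72 hr at 37 degree Celsius, 95% humidity. CellTiter-Glo was added, plates sat 10 min at room temperature, then ATP-coupled luminescence was imaged as the viability read-out.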

The test system of assay [1] is HaCat. Described as above. As to conditions: Five cell lines viability, CellTiter-Glo ATP luminescence, 48-72 h; max response: active compounds read low. Put shortly: as §1
Another assay deals with KB-3-1. The assay is described as above. As to conditions: Five cell lines viability, CellTiter-Glo ATP luminescence, 48-72 h; max response: active compounds read low. The essentials: as §1
A further assay has as its system NIH3T3. The description is as above. As to conditions: Five cell lines viability, CellTiter-Glo ATP luminescence, 48-72 h; max response: active compounds read low. The essentials: as §1
Assay [2] deals with HACAT. The assay is described as follows: qHTS assay to identify novel small-molecules to repurpose for Merkel cell carcinoma treatment (AID 1296009). As to conditions: MCC and control cell lines, CellTiter-Glo viability, 72 h; at 44.8 µM (top of the series) unless noted. Put shortly: (§2)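 Cells exposed to NPC (8-point) and MIPE (11-point) compound dilutions for 72 hr at 37 degree celsius; viability read by CellTiter-Glo luminescence, normalized to no-cell and DMSO in-plate controls.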

The next assay concerns MCC-13. The assay is described as above. As to conditions: MCC and control cell lines, CellTiter-Glo viability, 72 h; series mostly up to 46 µM. Put shortly: as §2
A further assay deals with W2. Description: qHTS profiling for inhibitors of Plasmodium falciparum proliferation (AID 504749). Also: potency is read from the fitted curve at half-maximal effect. As to conditions: P. falciparum in erythrocytes, SYBR Green DNA, 72 h; series mostly up to 28.7 µM. The essentials: (§3)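 P. falciparum-infected erythrocytes (0.3% parasitemia, 2.5% hematocrit final) were exposed to compounds for 72 h at 37 C in 5% CO2, then lysed with SYBR Green buffer overnight at room temperature; parasite DNA fluorescence was normalized to artemisinin and DMSO controls.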

The next assay relates to HEK293. The assay is described as follows: Cytotoxic Profiling of Annotated Libraries Using Quantitative High-Throughput Screening (AID 1296008). Also: potency is read from the fitted curve at half-maximal effect. As to max response: % is scaled to controls: 0 for no effect and ±100 for the full control effect. As to conditions: Five cell lines viability, CellTiter-Glo ATP luminescence, 48-72 h; max response: active compounds read low. Put shortly:
as §1

The test system of the next assay is HEK293T. Description: qHTS assay to identify novel small-molecules to repurpose for Merkel cell carcinoma treatment (AID 1296009). As to conditions: MCC and control cell lines, CellTiter-Glo viability, 72 h; at 44.8 µM (top of the series) unless noted. The essentials:
as §2

Another assay deals with TAB165. Description: qHTS profiling for inhibitors of Plasmodium falciparum proliferation (AID 504749). Also: potency is read from the fitted curve at half-maximal effect. As to conditions: P. falciparum in erythrocytes, SYBR Green DNA, 72 h; series mostly up to 28.7 µM. The essentials: as §3
Also: nearly all actives have a fitted effect of over 60% in size.

In the case of `Cn1c(=O)c2c(ncn2CC(O)CO)n(C)c1=O` (stereo not given), the max response with CRL-7250 is 2.57% and -3.36%; in the assay on HaCat [1], 2.18%; with KB-3-1 it was 3.89%; in the assay with NIH3T3 it was 2.82% and -0.547%. For the same compound, the call with HaCat [1], in the assay on KB-3-1 and in the assay on HACAT [2] was inactive. For the same compound, the Potency entry with MCC-13 was “inactive”.
With `CC(N)C12CC3CC(CC(C3)C1)C2` (stereo not given), in the assay on W2, the Potency is 6.75 µM (active). The max response in the assay on CRL-7250 was 1.82% and 3.28%; in the assay with HEK293, -21.7% and 2.38%; in the assay with HaCat [1], 2.96% and 2.31%; with KB-3-1, 16.9% and 3.92%. In addition, in the assay with NIH3T3, the compound was called inactive. Moreover, in the assay on MCC-13, the Potency result is “inactive”.
As to `CC1=C(C(=O)O)N2C(=O)[C@@H](NC(=O)C(N)c3ccccc3)[C@H]2SC1` (stereo not given in full), the max response in the assay on CRL-7250 was -9.32%; in the assay with HEK293, -2.36%; in the assay with HaCat [1], 3%. Moreover, the call with KB-3-1 and in the assay on NIH3T3 was inactive. In addition, the Potency result in the assay with MCC-13 was “inactive”.
Turning to `COC(c1ccccc1)(c1ccccc1)[C@H](Oc1nc(C)cc(C)n1)C(=O)O`, the outcome in the assay with CRL-7250, with KB-3-1 and with NIH3T3 was inactive. Also, the max response was -24.1% and 3.62% in the assay with HEK293; -18.5% and -6.09% with HaCat [1]; 0.37% with KB-3-1; -19.9% in the assay on NIH3T3. The Potency entry in the assay on MCC-13 was “inactive”.
Turning to `CCN[C@H]1C[C@H](C)S(=O)(=O)c2sc(S(N)(=O)=O)cc21`, the max response in the assay on CRL-7250 was -1.48% and 1.03%; with HaCat [1] it was -6.44%; in the assay on KB-3-1, 1.27% and -0.756%; with NIH3T3 it was 0.236% and 2.34%. Also, the call in the assay on HaCat [1], with HACAT [2] and with HEK293T was inactive. For the same compound, the Potency result with MCC-13 is “inactive”.
In the case of `COc1cccc(N(C)C(=S)Oc2ccc3c(c2)CCCC3)n1`, the compound was classed as inactive in the assay with CRL-7250, in the assay with HaCat [1] and in the assay on HACAT [2]. The max response in the assay with HEK293 was -19.3%; in the assay on KB-3-1 it was -2.71% and 6.85%; in the assay with NIH3T3 it was 2.09%. In addition, in the assay on MCC-13, the Potency result was “inactive”.
`Nc1nc(N)c2nc(CNc3ccc(C(=O)NC(CCC(=O)O)C(=O)O)cc3)cnc2n1` (stereo not given): the Potency result in the assay with TAB165 and with W2 was “inactive” each time. Moreover, the Potency with CRL-7250 is 118 nM (active); with HEK293 it was 132 nM (active); with KB-3-1, 0.0332 µM (active); with NIH3T3 it was 93.5 nM (active). Moreover, the max response in the assay on HaCat [1] is 4.29%.
In the case of `CCC(=O)O[C@]1(C(=O)SCF)[C@H](C)C[C@H]2[C@@H]3C[C@H](F)C4=CC(=O)C=C[C@]4(C)[C@@]3(F)[C@@H](O)C[C@@]21C`, the call in the assay with CRL-7250, in the assay with HaCat [1], in the assay on KB-3-1 and in the assay with HACAT [2] was inactive. The max response with HaCat [1] is 0.77%; with KB-3-1, 26.7%; in the assay with NIH3T3, 1.81% and -2.44%. Besides, the Potency result in the assay on MCC-13 is “inactive”.
`CC(C)(C)NC(=O)[C@H]1CC[C@H]2[C@@H]3CC[C@H]4NC(=O)C=C[C@]4(C)[C@H]3CC[C@]12C`: the max response is -15.1% and -1.46% in the assay on CRL-7250; -5.16% in the assay on HEK293; -13.8% and -8.14% in the assay on HaCat [1]; 9.49% and 2.45% in the assay with KB-3-1; 2.59% in the assay on NIH3T3. Also, the outcome in the assay on NIH3T3 was inactive. Further, in the assay on MCC-13, the Potency result is “inactive”.
Regarding `CCCCOc1ccc(CC(=O)NO)cc1`, the values for the Potency in the assay with TAB165, in the assay with W2 and in the assay on NIH3T3 were 3.16 µM (active), 0.572 µM (active) and 23700 nM (active), respectively. Moreover, the max response is -23.3% in the assay on CRL-7250, -50.4% in the assay with HEK293, -6.89% in the assay on KB-3-1 and -7.85% in the assay on NIH3T3. Besides, the compound was classed as inactive with KB-3-1. Moreover, the Potency entry with MCC-13 was “inactive”.
As to `COc1cc2ncnc(Nc3cccc(Cl)c3)c2cc1OC`, the Potency in the assay on CRL-7250 is 187 nM (active); with HaCat [1] it was 16.6 nM (active) and 1.46 µM (active); in the assay with KB-3-1, 16.6 µM (active); with NIH3T3, 2090 nM (active). Moreover, in the assay on NIH3T3, the max response is -25%. Also, the Potency entry in the assay with MCC-13 was “inactive”.
For the compound `CCN(C)C(=O)Oc1cccc([C@H](C)N(C)C)c1`, the Potency entry in the assay with TAB165, in the assay with W2 and in the assay on MCC-13 was “inactive” throughout. In addition, the max response is -5.92% and -3.92% with CRL-7250; -4.32% in the assay with HaCat [1]; 1.39% and 1.13% with KB-3-1; 1.74% and -5.17% in the assay with NIH3T3. The compound was called inactive in the assay on HaCat [1], in the assay with HACAT [2] and with HEK293T.
Consider `COC(=O)Nc1nc2ccc(Sc3ccccc3)cc2[nH]1`, for which the Potency result in the assay with TAB165 and with W2 was “inactive” each time. Also, the Potency was 2370 nM (active) in the assay on CRL-7250; 473 nM (active) and 1.32 µM (active) in the assay on HEK293; 1.66 µM (active) in the assay with KB-3-1; 668 nM (active) in the assay with NIH3T3. In addition, the max response in the assay on HaCat [1] is -7.21%.
For the compound `COc1cc(NS(=O)(=O)c2ccc(N)cc2)nc(OC)n1`, the Potency entry in the assay with TAB165, in the assay with W2 and with MCC-13 was “inactive” each time. Also, the max response is -1.11% and -2.3% in the assay on CRL-7250; 4.64% and 3.91% in the assay with HEK293; 3.08% in the assay on KB-3-1; -5.03% and -1.81% in the assay with NIH3T3. Besides, the compound was called inactive with HaCat [1], with KB-3-1 and in the assay on HACAT [2].
For `O=C(NCC1CN(c2ccc(N3CCOCC3=O)cc2)C(=O)O1)c1ccc(Cl)s1` (stereo not given), the compound was called inactive with CRL-7250, in the assay on HaCat [1], in the assay on NIH3T3 and in the assay on HACAT [2]. Moreover, the max response in the assay on HEK293 was -28.8%; in the assay with KB-3-1, -19.6%; in the assay on NIH3T3, 3.35%. For the same compound, the Potency result in the assay with MCC-13 was “inactive”.
Consider `CCN(CC)CCn1c(=O)c(Cc2ccc(OC)cc2)nc2ccccc21`, for which the max response was -4.28% in the assay on CRL-7250, -7.99% in the assay on HaCat [1] and -9.16% in the assay on KB-3-1. Besides, the outcome in the assay with KB-3-1 and with NIH3T3 was inactive. The Potency entry in the assay with MCC-13 is “inactive”.
`Nc1nc(N)nc(-c2cc(Cl)ccc2Cl)n1`: the Potency entry in the assay with TAB165, in the assay on W2 and in the assay on MCC-13 was “inactive” throughout. The max response is -4.29% and -4.54% in the assay on CRL-7250; -8.28% and -2.53% in the assay on HEK293; -21.1% and 4.26% with HaCat [1]; -7.71% with KB-3-1; -1.04% and -13.6% in the assay on NIH3T3.

(Values after PubChem BioAssay (NCATS).)
